Records with an inconclusive call do not appear. Active and inactive are the calls of the source. Unless noted, calls come from the whole dose curve.
Tests used:
[1] = target: Lysosomal acid glucosylceramidase (Homo sapiens) (UniProt P04062); assay: Glucocerebrosidase-p2 (AID 348; in the data active = potency below about 10 µM; note: potency is the fitted concentration of half-maximal effect); settings: purified GBA, blue fluorogenic substrate, 40 min
In short: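 Compounds titrated from 0.6 nM upwards against 0.2 nM enzyme in pH 5.9 citric acid/KH2PO4, taurocholate, tween-20; blue fluorogenic substrate 80 uM, 40 min room temperature, stopped and read Ex 365/Em 440 for AC50.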

[2] = AP1 Signaling Pathway (AID 357; active = well fitted curve in either direction with a large enough effect, not every such curve was filed as active;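 note: ME-180 reporter cells stimulated with EGF at its EC50 level; % is set by controls: 0 for no effect and ±100 for the full control effect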); settings: ME-180 AP-1-bla reporter, EGF-induced, beta-lactamase ratio, 5 h; at 7.69 µM (top of the series) unless noted
In short: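 Cells are seeded overnight, exposed to compound titrations and an EC50 level of EGF for 5 hours at 37 °C, then loaded with CCF4 dye for 2.5 hours. Beta-lactamase activity under the AP-1 element is read as a blue/green ratio.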

[3] = target: Cytochrome P450 1A2 (Homo sapiens) (UniProt P05177); assay: p450-cyp1a2 (AID 410); settings: recombinant CYP1A2, luciferin-ME demethylation, luminescence; series mostly up to 57 µM; note: potency is the fitted concentration of half-maximal effect;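 for activity change, negative = inhibition: -100% = full effect of reference inhibitor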
Sequence of Cytochrome P450 1A2 (Homo sapiens) (P05177 whole entry, looked up): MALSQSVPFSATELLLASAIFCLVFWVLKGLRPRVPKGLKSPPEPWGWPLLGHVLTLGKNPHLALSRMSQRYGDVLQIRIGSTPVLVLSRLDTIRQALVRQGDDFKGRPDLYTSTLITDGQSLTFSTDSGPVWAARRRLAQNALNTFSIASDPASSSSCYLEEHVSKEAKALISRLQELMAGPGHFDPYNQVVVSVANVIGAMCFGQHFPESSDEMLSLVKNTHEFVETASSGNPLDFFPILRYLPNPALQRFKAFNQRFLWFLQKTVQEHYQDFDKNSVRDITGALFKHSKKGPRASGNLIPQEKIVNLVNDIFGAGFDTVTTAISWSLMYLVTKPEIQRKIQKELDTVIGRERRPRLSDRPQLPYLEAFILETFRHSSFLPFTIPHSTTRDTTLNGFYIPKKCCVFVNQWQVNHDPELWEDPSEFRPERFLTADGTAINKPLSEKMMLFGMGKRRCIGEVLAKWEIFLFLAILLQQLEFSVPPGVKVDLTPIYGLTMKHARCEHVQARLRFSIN
In short: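 Inhibition was calculated relative to 57 uM furafylline (full inhibition). The reaction used human CYP1A2 at 20nM with Luciferin-ME at its Km, 100uM, driven by an NADPH-regenerating system for 60 min at room temperature.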

[4] = NFAT Signaling Pathway (AID 444; active = well fitted curve in either direction with a large enough effect, not every such curve was filed as active;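 note: carbachol stimulus at about its EC50 of 1 µM final; % is set by controls: 0 for no effect and ±100 for the full control effect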); settings: Jurkat NFAT-bla M1, carbachol, beta-lactamase ratio, 5 h; at 7.69 µM (top of the series) unless noted
In short: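 Jurkat cells with NFAT-driven β-lactamase reporter and co-expressed M1 receptor, stimulated with carbachol (final 1 uM, ~EC50), compound titration, 5 h at 37 °C. CCF4 loaded 1 h at RT; 460/530 nm ratio gave %activity and AC50.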

[5] = target: Glucocorticoid receptor (Homo sapiens) (UniProt P04150); assay: GR-EFC Redistribution (AID 451); settings: CHO-K1 GR-EFC translocation, beta-gal luminescence, 2 h; note: potency is the fitted concentration of half-maximal effect
Sequence of Glucocorticoid receptor (Homo sapiens) (P04150 whole entry, looked up, the tested form may be a part): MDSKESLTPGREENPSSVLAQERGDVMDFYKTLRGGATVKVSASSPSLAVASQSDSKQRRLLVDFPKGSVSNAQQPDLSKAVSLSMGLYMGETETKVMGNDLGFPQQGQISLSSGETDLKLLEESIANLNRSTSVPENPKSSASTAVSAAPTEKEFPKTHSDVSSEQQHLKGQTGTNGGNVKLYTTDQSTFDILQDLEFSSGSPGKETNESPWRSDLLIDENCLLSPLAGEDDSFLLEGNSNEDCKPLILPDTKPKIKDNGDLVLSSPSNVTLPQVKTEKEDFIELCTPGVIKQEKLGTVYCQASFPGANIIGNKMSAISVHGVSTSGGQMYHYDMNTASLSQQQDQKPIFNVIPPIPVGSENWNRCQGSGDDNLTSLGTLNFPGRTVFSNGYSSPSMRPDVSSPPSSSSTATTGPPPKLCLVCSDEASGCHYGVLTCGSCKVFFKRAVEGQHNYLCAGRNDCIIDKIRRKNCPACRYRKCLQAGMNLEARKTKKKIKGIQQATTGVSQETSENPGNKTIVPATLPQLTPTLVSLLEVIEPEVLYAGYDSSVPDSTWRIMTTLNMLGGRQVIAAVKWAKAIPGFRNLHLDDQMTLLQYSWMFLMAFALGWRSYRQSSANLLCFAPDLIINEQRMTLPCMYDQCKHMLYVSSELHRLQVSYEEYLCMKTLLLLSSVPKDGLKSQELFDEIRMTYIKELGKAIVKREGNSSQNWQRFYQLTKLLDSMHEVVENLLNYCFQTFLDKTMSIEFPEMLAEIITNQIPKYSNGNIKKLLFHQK
In short: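 CHO-K1 cells expressing nuclear EA and GR-ED fragments of b-gal; compounds titrated up to 46 uM final, 2 h at 37 C. GR nuclear translocation read as complemented b-gal luminescence after 1 h RT detection.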

[6] = target: Mitogen-activated protein kinase 10 (Mus musculus) (UniProt Q61831); assay: JNK3 AlphaScreen Assay (AID 530; active = well fitted curve in either direction with a large enough effect, not every such curve was filed as active;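 note: kinase came from lysate of stimulated human HepG2 cells; signal reports phosphorylation of biotinylated GST-cJun 1-79 at Ser73 with 10 µM ATP; % is set by controls: 0 for no effect and ±100 for the full control effect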); settings: JNK3 lysate, c-Jun phosphorylation; series mostly up to 57.1 µM
In short: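 qHTS format: compounds tested as titrations against IL-1beta/TNF-alpha-activated HepG2 lysate JNK3 with biotin-GST-cJun substrate and 10 uM ATP at room temperature. Loss of anti-phospho-cJun AlphaScreen signal indicates inhibition.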

[7] = target: 3',5'-cyclic-AMP phosphodiesterase 4B (Homo sapiens) (UniProt Q07343); assay: qHTS Assay for Inhibitors of PDE-IV (AID 607; active = well fitted activation curve with a large enough effect in the main read-out, with a control signal flat, not every such curve was filed as active; note: % of control where 0% means no effect); settings: HEK293 ACTOne CNG channel cells, membrane potential fluorescence; series mostly up to 22.9 µM
Sequence of 3',5'-cyclic-AMP phosphodiesterase 4B (Homo sapiens) (Q07343 whole entry, looked up): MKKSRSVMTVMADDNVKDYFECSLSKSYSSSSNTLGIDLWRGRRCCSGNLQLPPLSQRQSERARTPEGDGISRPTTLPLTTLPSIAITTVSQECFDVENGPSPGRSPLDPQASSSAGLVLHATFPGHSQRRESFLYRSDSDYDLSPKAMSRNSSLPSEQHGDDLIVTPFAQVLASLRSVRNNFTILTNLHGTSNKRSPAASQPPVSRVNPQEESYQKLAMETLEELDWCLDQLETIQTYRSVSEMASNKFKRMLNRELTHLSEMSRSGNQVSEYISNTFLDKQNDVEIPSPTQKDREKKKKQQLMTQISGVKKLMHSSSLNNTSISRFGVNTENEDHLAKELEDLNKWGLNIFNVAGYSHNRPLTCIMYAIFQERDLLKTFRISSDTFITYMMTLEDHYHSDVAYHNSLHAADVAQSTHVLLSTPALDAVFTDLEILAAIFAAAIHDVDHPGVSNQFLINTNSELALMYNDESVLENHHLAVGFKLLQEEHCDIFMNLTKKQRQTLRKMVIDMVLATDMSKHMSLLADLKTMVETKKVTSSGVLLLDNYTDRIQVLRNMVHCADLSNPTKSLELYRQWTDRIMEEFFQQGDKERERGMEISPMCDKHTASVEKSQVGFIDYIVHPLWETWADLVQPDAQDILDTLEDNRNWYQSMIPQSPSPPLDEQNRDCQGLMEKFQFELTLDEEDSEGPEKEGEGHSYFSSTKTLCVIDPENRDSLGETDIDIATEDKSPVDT
In short: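 ACTOne HEK293 cells carry a modified cAMP-gated CNG channel and express endogenous PDE4; plated 1000 cells/well, compounds up to 22.9 uM final. Membrane-potential dye fluorescence (ex 535/em 590) was read; parental cells received 10 uM forskolin + 100 uM RO 20-1724.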

[8] = target: Cytochrome P450 3A4 (Homo sapiens) (UniProt P08684); assay: qHTS Assay for Activators of Cytochrome P450 3A4 (AID 885; active = well fitted curve in the direction sought with a large enough effect; an effect the other way counts as inactive or inconclusive; note: nearly all actives have a fitted effect of over 65% in size); settings: recombinant CYP3A4, Luciferin-PPXE luminescence, 60 min; series mostly up to 57.1 µM
Sequence of Cytochrome P450 3A4 (Homo sapiens) (P08684 whole entry, looked up): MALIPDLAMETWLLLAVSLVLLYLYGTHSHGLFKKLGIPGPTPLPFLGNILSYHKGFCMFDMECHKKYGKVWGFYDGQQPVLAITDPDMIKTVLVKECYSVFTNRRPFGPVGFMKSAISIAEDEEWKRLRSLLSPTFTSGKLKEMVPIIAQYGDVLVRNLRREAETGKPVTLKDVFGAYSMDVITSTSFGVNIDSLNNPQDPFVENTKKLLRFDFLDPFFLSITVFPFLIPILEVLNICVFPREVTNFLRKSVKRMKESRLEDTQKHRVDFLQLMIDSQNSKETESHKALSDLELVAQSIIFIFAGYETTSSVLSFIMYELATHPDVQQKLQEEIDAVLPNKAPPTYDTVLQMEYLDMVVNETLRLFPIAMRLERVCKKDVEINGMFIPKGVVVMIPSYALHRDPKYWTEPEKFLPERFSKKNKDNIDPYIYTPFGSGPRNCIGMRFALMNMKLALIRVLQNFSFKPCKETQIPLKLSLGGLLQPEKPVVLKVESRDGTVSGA
In short: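 20nM CYP3A4 + 25uM Luciferin-PPXE (=KM), 200mM KPO4; cpd 10 min RT; NADPH regen, 60 min RT; stop w/ detection buffer, 20 min; luminescence. Normalized to 57 uM ketoconazole.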

[9] = qHTS Assay for Lipid Storage Modulators (AID 1519); settings: Drosophila S3 cells, BODIPY lipid droplet/cell ratio, laser cytometry, cells loaded with oleic acid; for activity change, negative = inhibition: at 57.5 µM (top of the series)
In short: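 Cells seeded at 5,000 per well were treated with compounds over a concentration series and loaded with oleic acid (400 uM, as added). Lipid droplet fluorescence (488 nm excitation, 500-530 nm channel) was read by laser-scanning cytometry and normalized to 20 uM Triacsin C.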

[10] = Primary qHTS for small molecule stabilizers of the endoplasmic reticulum resident proteome: Secreted ER Calcium Modulated Protein (SERCaMP) assay (AID 1508630; active = well fitted curve in the direction sought with a large enough effect; an effect the other way counts as inactive or inconclusive; note: % is set by controls: 0 for no effect and ±100 for the full control effect); settings: SH-SY5Y GLuc-SERCaMP (Gaussia luciferase released on ER calcium loss) secretion, thapsigargin, luminescence; series mostly up to 38.4 µM
In short: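 GLuc-SERCaMP-expressing SH-SY5Y cells, pretreated 16 h with compound, are challenged with thapsigargin to empty ER calcium stores; after 4 h, coelenterazine is added directly to the medium and luminescence is imaged.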

[11] = Stat Signaling Pathway (AID 446; active = well fitted curve in either direction with a large enough effect, not every such curve was filed as active); settings: ME-180 SIE beta-lactamase reporter, IL-6 stimulated, 5 h; at 7.69 µM (top of the series) unless noted
In short: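 ME-180 SIE-bla cells; overnight plating; cpd + IL-6 40 pM, 5 h, 37 C; LiveBLAzer 2.5 h RT; 460/530 nm emission ratio. Normalized to 300 pM IL-6 and 125 nM JAK inhibitor controls.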

[12] = target: Cytochrome P450 2C9 (Homo sapiens) (UniProt P11712); assay: qHTS Assay for Inhibitors and Substrates of Cytochrome P450 2C9 (AID 883; active = well fitted curve in the direction sought with a large enough effect; an effect the other way counts as inactive or inconclusive; note: % is set by controls: 0 for no effect and ±100 for the full control effect; nearly all actives have a fitted effect of over 60% in size); settings: recombinant CYP2C9, luciferin-H luminescence, 60 min; series mostly up to 57.1 µM
Sequence of Cytochrome P450 2C9 (Homo sapiens) (P11712 whole entry, looked up): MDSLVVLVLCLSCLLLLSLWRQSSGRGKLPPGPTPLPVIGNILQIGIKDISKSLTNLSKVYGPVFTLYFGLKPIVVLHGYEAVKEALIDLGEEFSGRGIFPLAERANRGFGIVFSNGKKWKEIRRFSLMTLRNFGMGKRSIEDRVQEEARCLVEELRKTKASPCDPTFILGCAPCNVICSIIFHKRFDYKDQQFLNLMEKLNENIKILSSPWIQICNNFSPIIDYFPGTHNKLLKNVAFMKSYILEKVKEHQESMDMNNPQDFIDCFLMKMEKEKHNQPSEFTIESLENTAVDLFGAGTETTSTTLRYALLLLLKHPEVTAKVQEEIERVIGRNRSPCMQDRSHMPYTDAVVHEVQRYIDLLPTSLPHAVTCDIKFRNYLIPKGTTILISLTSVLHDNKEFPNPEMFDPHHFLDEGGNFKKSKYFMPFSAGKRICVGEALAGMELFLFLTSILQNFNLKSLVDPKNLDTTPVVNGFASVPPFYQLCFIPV
In short: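 Human CYP2C9 (10nM) with Luciferin-H at 100uM (its KM) in 25mM KPO4; compound preincubated 10 min at 37C, then NADPH regeneration for 60 min at 37C. Luciferin read by luminescence after detection reagent; normalized to 57uM sulphaphenazole as full inhibition.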

[13] = target: Cytochrome P450 2C19 (Homo sapiens) (UniProt P33261); assay: qHTS Assay for Inhibitors and Substrates of Cytochrome P450 2C19 (AID 899; active = well fitted curve in the direction sought with a large enough effect; an effect the other way counts as inactive or inconclusive; note: potency is the fitted concentration of half-maximal effect; nearly all actives have a fitted effect of over 60% in size); settings: recombinant CYP2C19, luciferin-H EGE luminescence; series mostly up to 57.1 µM
Sequence of Cytochrome P450 2C19 (Homo sapiens) (P33261 whole entry, looked up): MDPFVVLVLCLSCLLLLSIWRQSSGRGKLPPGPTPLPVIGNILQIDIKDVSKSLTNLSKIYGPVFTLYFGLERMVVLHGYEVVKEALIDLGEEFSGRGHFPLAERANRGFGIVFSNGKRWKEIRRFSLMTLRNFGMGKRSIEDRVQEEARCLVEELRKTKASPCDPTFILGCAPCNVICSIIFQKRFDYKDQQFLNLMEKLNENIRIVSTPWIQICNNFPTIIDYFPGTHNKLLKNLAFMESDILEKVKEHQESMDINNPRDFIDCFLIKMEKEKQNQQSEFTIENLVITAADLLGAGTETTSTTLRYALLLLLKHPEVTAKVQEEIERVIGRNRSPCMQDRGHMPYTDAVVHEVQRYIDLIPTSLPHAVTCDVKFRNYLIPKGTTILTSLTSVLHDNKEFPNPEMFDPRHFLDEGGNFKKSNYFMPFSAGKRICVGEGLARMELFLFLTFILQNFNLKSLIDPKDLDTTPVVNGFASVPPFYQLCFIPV
In short: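 5 nM human CYP2C19 with 10uM Luciferin-H EGE (at KM) in 50mM KPO4, compound preincubated 10 min at 37C, then NADPH regeneration for 60 min at 37C. Luciferin read by luminescence after detection reagent; normalized to 57uM ketoconazole as full inhibition.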

[14] = target: Glucocorticoid receptor (Homo sapiens) (UniProt P04150); assay: GR-GFP Redistribution (AID 450;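 active = compounds whose dose series gives a full or clear partial fitted curve of increased nuclear translocation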; note: potency is the fitted concentration of half-maximal effect); settings: U2OS GR-GFP nuclear translocation, laser cytometry, 2 h
[15] = Confirmation and Secondary Assay for Modulators of Hemoglobin Beta Chain Splicing at IVS2 654 locus (AID 910; active = well fitted curve in the direction sought with a large enough effect; an effect the other way counts as inactive or inconclusive;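 note: HeLa cells stably carrying EGFP split by mutant beta-globin IVS2-654 intron; % of control where 0% means no effect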); settings: HeLa EGFP-654 splicing reporter, GFP fluorescence, 48 h; series mostly up to 38.3 µM
In short: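 HeLa cells stably expressing EGFP interrupted by β-globin IVS2-654 intron, seeded overnight in Opti-MEM/2% FCS, then treated 2 days at 37 °C. Restored splicing read as total peak GFP intensity per well by laser scanning cytometry (488 nm excitation, 500–520 nm emission); 500 nM antisense PNA as control.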

[16] = Confirmation and Secondary Assay for Modulators of Hemoglobin Beta Chain Splicing at IVS2 705 locus (AID 930; active = well fitted curve in the direction sought with a large enough effect; an effect the other way counts as inactive or inconclusive;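 note: HeLa cells stably expressing the EGFP-705 splicing reporter; GFP fluorescence per well restored by corrected splicing of the IVS2-705 intron in EGFP; % of control where 0% means no effect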); settings: HeLa EGFP-705 splicing reporter, GFP fluorescence, 48 h; series mostly up to 38.3 µM
In short: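 HeLa EGFP-705 reporter; 500 cells/well, o/n 37C 5% CO2; cpd 2 d; 488 ex/500-520 em laser scan; total peak GFP intensity/well. Ref: 500 nM […] antisense PNA.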

[17] = target: Ubiquitin carboxyl-terminal hydrolase 1 (Homo sapiens) (UniProt O94782); assay: Inhibitors of USP1/UAF1: Pilot qHTS (AID 504865; active = well fitted curve in the direction sought with a large enough effect; an effect the other way counts as inactive or inconclusive;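 note: rhodamine fluorescence freed from ubiquitin-rhodamine substrate followed over time; top concentration of the series differs between compounds; % is set by controls: 0 for no effect and ±100 for the full control effect; nearly all actives have a fitted effect of over 35% in size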); settings: purified USP1/UAF1, Ub-rhodamine cleavage fluorescence; series mostly up to 54.9 µM
Sequence of Ubiquitin carboxyl-terminal hydrolase 1 (Homo sapiens) (O94782 whole entry, looked up): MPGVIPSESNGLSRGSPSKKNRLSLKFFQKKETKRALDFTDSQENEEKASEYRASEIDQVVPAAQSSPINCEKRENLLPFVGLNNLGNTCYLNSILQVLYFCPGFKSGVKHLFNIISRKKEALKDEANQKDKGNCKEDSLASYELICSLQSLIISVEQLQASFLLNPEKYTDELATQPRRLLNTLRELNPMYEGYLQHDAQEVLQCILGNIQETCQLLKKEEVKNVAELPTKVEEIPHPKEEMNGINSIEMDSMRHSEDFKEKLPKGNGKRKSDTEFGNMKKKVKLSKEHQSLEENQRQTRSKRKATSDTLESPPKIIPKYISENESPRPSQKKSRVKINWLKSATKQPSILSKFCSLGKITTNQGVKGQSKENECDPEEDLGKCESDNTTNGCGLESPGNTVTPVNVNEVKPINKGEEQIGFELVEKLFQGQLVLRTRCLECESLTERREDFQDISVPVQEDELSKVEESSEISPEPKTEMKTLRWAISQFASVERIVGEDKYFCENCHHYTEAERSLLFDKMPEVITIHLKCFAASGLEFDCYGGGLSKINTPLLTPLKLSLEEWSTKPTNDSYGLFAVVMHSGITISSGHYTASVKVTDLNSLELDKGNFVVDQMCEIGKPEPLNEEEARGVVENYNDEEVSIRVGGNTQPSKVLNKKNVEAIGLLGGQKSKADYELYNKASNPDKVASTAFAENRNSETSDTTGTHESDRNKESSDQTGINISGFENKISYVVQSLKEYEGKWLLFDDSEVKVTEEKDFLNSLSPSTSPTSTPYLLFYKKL
In short: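 In 50mM HEPES pH 7.8 containing 0.5mM EDTA, 1mM TCEP, 0.1 mg/ml BSA and 0.01% Tween-20, 1nM USP1/UAF1 is exposed to compound for 15 min, then Ub-Rho (150nM final) is added and fluorescence is read over time.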

[18] = measured here: cell count channel max response
[19] = measured here: lipid channel max response

Sequence of Lysosomal acid glucosylceramidase (Homo sapiens) (P04062 whole entry, looked up): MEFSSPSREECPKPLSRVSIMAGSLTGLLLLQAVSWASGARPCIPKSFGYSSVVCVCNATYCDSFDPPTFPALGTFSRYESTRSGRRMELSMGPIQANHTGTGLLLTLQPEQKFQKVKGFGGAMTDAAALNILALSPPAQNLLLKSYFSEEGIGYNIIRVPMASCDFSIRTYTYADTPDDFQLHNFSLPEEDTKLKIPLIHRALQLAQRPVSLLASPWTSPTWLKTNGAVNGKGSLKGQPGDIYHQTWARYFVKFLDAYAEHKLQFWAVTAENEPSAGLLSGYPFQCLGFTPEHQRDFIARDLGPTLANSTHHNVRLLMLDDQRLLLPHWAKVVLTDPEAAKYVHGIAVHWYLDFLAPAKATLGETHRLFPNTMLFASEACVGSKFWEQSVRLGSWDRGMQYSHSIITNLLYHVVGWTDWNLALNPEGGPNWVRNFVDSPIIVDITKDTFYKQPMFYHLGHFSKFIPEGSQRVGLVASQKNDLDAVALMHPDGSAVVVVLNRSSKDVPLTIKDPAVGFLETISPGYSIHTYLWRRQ

O=C(c1ccncc1)N1CCC[C@@]2(CCN(c3ncccn3)C2)C1
21.2%: max response [9, 18]
24.4%: max response [9, 19]
inactive: Potency [1] > 11.4 µM | activity change, negative = inhibition [2] 2.24% | Potency [3] | activity change, negative = inhibition [4] 20.3% | Potency [5] > 46 µM | outcome [6] | Potency [7] | Potency [8] | activity change, negative = inhibition [9] 3.78% | Potency [10]

CS(=O)(=O)N1CCC2(CC1)CN(c1cccc(-c3ccccc3)c1)C2
active: Potency [3] 5.01 µM
inactive: Potency [1] > 11.4 µM | activity change, negative = inhibition [2] 6.38% | activity change, negative = inhibition [4] 9.12% | activity, negative = inhibition [11] -14.9% | Potency [5] > 46 µM | Potency [7] | Potency [12] | activity change, negative = inhibition [9] -16.1% | Potency [10]
-11.7%: max response [9, 18]
-21%: max response [9, 19]

Cn1cccc1C(=O)N1CCC2(CCCN(c3ccccc3)C2)CC1
1.38%: max response [9, 18]
7.11%: max response [9, 19]
active: Potency [3] 10 µM | Potency [13] 7.94 µM
inactive: Potency [1] > 11.4 µM | activity change, negative = inhibition [2] -3.96% | activity change, negative = inhibition [4] 5.63% | activity, negative = inhibition [11] -6.3% | Potency [5] > 46 µM | Potency [7] | Potency [8] | activity change, negative = inhibition [9] 1.89% | Potency [10]

COc1ccc(NC(=O)N2CCCC3(CCN(C(=O)c4csnn4)CC3)C2)cc1
11.2%: max response [9, 18]
22.4%: max response [9, 19]
inactive: Potency [1] > 11.4 µM | activity change, negative = inhibition [2] -1.51% | Potency [3] | activity change, negative = inhibition [4] -2.25% | Potency [5] > 46 µM | outcome [6] | Potency [7] | Potency [8] | activity change, negative = inhibition [9] 6.81% | Potency [10]

CN(Cc1ccco1)c1ncnc2ccc(-c3cccc(C#N)c3)cc12
inactive: Potency [1] > 11.4 µM | activity change, negative = inhibition [2] 6.41% | activity change, negative = inhibition [4] 19.8% | Potency [14] > 46 µM | Potency [5] > 46 µM | outcome [6] | Potency [7] | Potency [8] | outcome [15] | outcome [16] | activity change, negative = inhibition [9] 6.34% | Potency [17] | Potency [10]
-3.6%: max response [9, 18]
active: Potency [3] 0.501 µM
2.39%: max response [9, 19]

— PubChem BioAssay (NCATS)
